# Compound: CCc1cnn2c(NCc3ccc[n+]([O-])c3)cc(N3CCCC[C@H]3CCO)nc12 [dinaciclib]
# Assay: cell viability remaining relative to DMSO control; higher = less cytotoxic (more viable cells)
# Conditions: 100 nM; 24 h
# Experimental: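 Solid tumor cell lines were treated with dinaciclib (100 nM) for 24 hr. Viability was measured by CellTiter-Glo ATP luminescence and expressed as % of DMSO-treated control wells (mean of 2-6 plates, triplicate wells per plate).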
row,Target,cell viability remaining [%]
1,SW1271,80.7
2,MDAMB453,65.4
3,MCF7,76
4,CAPAN1,85.3
5,H69,87.1
6,HS578T,69.3
7,YAPC,56.3
8,RD,41.1
9,CCFSTTG1,70.6
10,H1944,76.9
11,KATOIII,87.5
12,H1792,60.9
13,COV362,81
14,CFPAC1,85.5
15,SNU423,36.7
16,CAMA1,51.8
17,MG63,86.8
18,59M,73.2
19,SKNAS,35
20,HEC6,57.7

row,Target,cell viability remaining [%]
1,RMUGS,62
2,AN3CA,13.9
3,LOVO,88.9
4,KPL1,50.2
5,SW1088,58
6,H508,75.7
7,CHP212,19.7
8,ASPC1,93.6
9,HCC827,67.9
10,HCC1806,60
11,H526,16.7
12,H446,51.2
13,SKMES1,53.9
14,RKO,49.6
15,EFO21,93.6
16,EN,51.9
17,CAL54,78.9
18,H292,51.5
19,H460,52.2
20,HCC1187,21.6

# From the supplement of paper PMC4188521
